In the library only some 22% were active in any assay of this set; here they are far more common.
CYP2C19 act – human CYP2C19 activators, primary screen, biochemical, luminescence; 96,000 tested, under 10 active; AID 1025, 2008; Cytochrome P450 2C19 (Homo sapiens), P33261; activation factor at 5 µM; recombinant CYP2C19, luciferin-H EGE luminescence; stronger effect = higher value; 0 = fully inhibited enzyme, 1 = untreated enzyme;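 active = activation factor of at least 2 at 5 µM in the primary screen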;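 note: 0 = wells with 2.5 mM tranylcypromine and 1 = vehicle-only wells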
Target sequence (P33261 whole entry, looked up): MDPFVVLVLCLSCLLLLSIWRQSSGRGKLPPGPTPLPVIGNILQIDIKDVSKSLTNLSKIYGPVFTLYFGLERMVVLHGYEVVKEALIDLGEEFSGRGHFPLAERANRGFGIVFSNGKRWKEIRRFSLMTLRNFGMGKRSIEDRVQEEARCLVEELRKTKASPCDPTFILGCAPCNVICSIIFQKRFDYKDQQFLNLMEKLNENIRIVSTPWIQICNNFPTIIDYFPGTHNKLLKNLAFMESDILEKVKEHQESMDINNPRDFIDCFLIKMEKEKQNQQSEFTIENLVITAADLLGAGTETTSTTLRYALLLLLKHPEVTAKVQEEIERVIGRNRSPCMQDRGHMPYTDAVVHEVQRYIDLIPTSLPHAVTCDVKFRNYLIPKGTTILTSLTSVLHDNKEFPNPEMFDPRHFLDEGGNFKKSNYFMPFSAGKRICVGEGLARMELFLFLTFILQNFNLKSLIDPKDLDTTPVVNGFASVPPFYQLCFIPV
CYP2C9 act – human CYP2C9 activators, primary screen, biochemical, luminescence; Cytochrome P450 2C9 (Homo sapiens), P11712; recombinant CYP2C9, luciferin-H conversion; stronger effect = higher value; factor 1 = untreated enzyme, 0 = blocked; activation factor at 5 µM; actives 1.4% (n = 96,000); AID 1024, 2008;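 active = activation factor of 2 or more for CYP2C9 at a 5 µM dose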;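 note: 0 = sulfaphenazole-blocked wells and 1 = vehicle-only wells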
CYP2C19 inhib – blockers of cytochrome P450 2C19 activity – biochemical, luminescence, ADME assay, primary screen. P33261. CYP2C19 Supersomes, luciferin-H EGE luminescence, 30 min. inhibition, % at 5 µM. actives 21% (n = 96,000);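 active = CYP2C19 inhibition above a set limit at 5 µM in the primary screen, cut at about 50% in these data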;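 note: plate controls were negative control wells for no effect and 2.5 mM tranylcypromine positive control for full effect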
CYP2C9 inhib – blockers of cytochrome P450 2C9 activity – biochemical, luminescence, ADME assay, primary screen. AID 777, 2007. inhibition, % at 5 µM. CYP2C9 Supersomes, luciferin-H conversion. P11712. actives 20% (n = 96,000);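 active = blocking of liver enzyme CYP2C9 beyond about 50% at 5 µM, limit read from the data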
E-sel TNF inh – E-selectin induction blockers in HUVEC – imaging, immunofluorescence, high content, primary screen | inhibition, % at 2 µM | actives 0.71% (n = 120,000) | HUVEC TNFa-induced E-selectin immunofluorescence;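 active = inhibition above the batch mean plus 3 SD, and confirmed as a hit on visual image review, cut at about 43% in these data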;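 note: 0% = TNF-stimulated DMSO wells and 100% = unstimulated control wells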
F-actin modifier – modifiers of F-actin cytoskeleton organization, primary screen, imaging, HUVEC, phalloidin staining, high-content imaging. HUVEC TNFa F-actin phalloidin imaging. inhibition, % at 2 µM. actives 0.18% (n = 91,000);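 active = inhibition above the batch mean plus 3 SD and confirmed as a hit by visual image inspection, cut at about 30% in these data, passing the limit was not always enough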
Active calls of the source: *.

For COc1cccc(NC(=O)CN2CC(c3ccccc3)CC2=O)c1 (stereo unspecified) the results were CYP2C19 act 0.4, CYP2C9 act 1, CYP2C19 inhib 61*, CYP2C9 inhib 0, E-sel TNF inh 13 and F-actin modifier -3.
Screening CCc1ccc(CN2CCN(Cc3ccc(SC)cc3)CC2)cc1 returned E-sel TNF inh 5.
`CCOC(=O)C1CCN(/C=C2\C(=O)NC(=S)N(CC)C2=O)CC1` gave E-sel TNF inh 13.
CN1CCc2nc3sc(C#N)c(N)c3c(-c3cccs3)c2C1 was read as CYP2C19 act 0.9, CYP2C9 act 0.4, CYP2C19 inhib 10, CYP2C9 inhib 56* and F-actin modifier -27.
COc1cc(-n2c(=S)[nH]c3ccccc3c2=O)c(Cl)cc1Cl was read as CYP2C19 act 0.1, CYP2C9 act 0.4, CYP2C19 inhib 90*, CYP2C9 inhib 58*, E-sel TNF inh 26 and F-actin modifier -29.
For Cn1c(O)c(C=NCc2ccco2)c(=O)n(C)c1=O the results were CYP2C19 act 0.5, CYP2C9 act 0.7, CYP2C19 inhib 52*, CYP2C9 inhib 28, E-sel TNF inh -5 and F-actin modifier 9.
Screening N#Cc1cc2c(nc1SCC(=O)Nc1cc(Cl)cc(Cl)c1)C1CCN2CC1 returned CYP2C19 act 1, CYP2C9 act 0.6, CYP2C19 inhib 5, CYP2C9 inhib 39, E-sel TNF inh -10 and F-actin modifier -9.
For O=C1Nc2ccccc2/C1=C/c1cnc[nH]1 the results were CYP2C19 act 0, CYP2C9 act 0.1, CYP2C19 inhib 99*, CYP2C9 inhib 92*, E-sel TNF inh -3 and F-actin modifier -25.
For CNC(=O)Oc1ccc2c(c1)C(=O)c1ccccc1CO2 the results were CYP2C19 act 0.4, CYP2C9 act 0.6, CYP2C19 inhib 61*, CYP2C9 inhib 40, E-sel TNF inh -7 and F-actin modifier 14.
For O=C1NC(=O)C(=Cc2ccc(-c3cc(Cl)ccc3[N+](=O)[O-])o2)C(=O)N1 the results were E-sel TNF inh -11.
For OC(C#CCN1CCOCC1)(c1ccccc1)C1CCCC1 (stereo unspecified) the results were E-sel TNF inh -10 and F-actin modifier 6.
C=CCN1C(=O)C2(C(C(=O)OCC)=C(N)Oc3ccccc32)C2=C1CCCC2=O (stereo unspecified) was read as CYP2C19 act 1.1, CYP2C9 act 1.1, CYP2C19 inhib -11, CYP2C9 inhib -8, E-sel TNF inh -3 and F-actin modifier 7.
`O=c1[nH]c(CN2CC=C(c3ccccc3)CC2)nc2cc(C(F)(F)F)ccc12` gave CYP2C19 act 0.6, CYP2C9 act 0.2, CYP2C19 inhib 39, CYP2C9 inhib 79*, E-sel TNF inh -33 and F-actin modifier -14.
Screening O=c1[nH]c(=O)n(-c2cccc3ccccc23)c(O)c1C=NCCCn1ccnc1 returned CYP2C19 act 0.8, CYP2C9 act 0.3, CYP2C19 inhib 22, CYP2C9 inhib 75*, E-sel TNF inh -9 and F-actin modifier 14.
Screening CN(C)C(Cc1ccccc1)C(=O)c1ccc(-c2ccccc2)cc1 (stereo unspecified) returned CYP2C19 act 0.5, CYP2C9 act 0.3, CYP2C19 inhib 50, CYP2C9 inhib 74* and F-actin modifier -11.
Cc1cc(OCc2nn[nH]n2)c2c3c(c(=O)oc2c1)CCCC3 was read as CYP2C19 act 1.2, CYP2C9 act 0.3, CYP2C19 inhib -17, CYP2C9 inhib 72*, E-sel TNF inh -6 and F-actin modifier 38.
O=C(CN1CC(c2ccccc2)CC1=O)NCc1ccc(F)cc1 (stereo unspecified) was read as E-sel TNF inh 5.
Oc1ccc(Cl)cc1CN1CCN(Cc2ccccc2)CC1 was read as CYP2C19 act 0.1, CYP2C9 act 0.4, CYP2C19 inhib 90*, CYP2C9 inhib 56* and E-sel TNF inh 2.
For Cc1cc(N)n(C2CCN(C)CC2)n1 the results were CYP2C19 act 1, CYP2C9 act 1.1, CYP2C19 inhib -1, CYP2C9 inhib -8, E-sel TNF inh -46 and F-actin modifier -7.
`O=[N+]([O-])c1ccccc1CNCCc1ccc(F)cc1` gave CYP2C19 act 0.1, CYP2C9 act 1, CYP2C19 inhib 86*, CYP2C9 inhib -3, E-sel TNF inh 23 and F-actin modifier 15.
Screening CC1CCC(C(C)C)C(OC(=O)COC(=O)c2ccccc2N)C1 (stereo unspecified) returned E-sel TNF inh 8.
`N#CC(C#N)=Cc1ccc(-c2ccccc2F)o1` gave E-sel TNF inh 14.
For CCCCn1c(O)c(C=NCCCn2ccnc2)c(=O)[nH]c1=O the results were CYP2C19 act 0.8, CYP2C9 act 0.5, CYP2C19 inhib 22, CYP2C9 inhib 46, E-sel TNF inh 4 and F-actin modifier -35.
`CCOP(=O)(OCC)C(O)c1ccc(OC)c(OC)c1` (stereo unspecified) gave CYP2C19 act 0.9, CYP2C9 act 1.2, CYP2C19 inhib 15, CYP2C9 inhib -15, E-sel TNF inh 6 and F-actin modifier 13.
Clc1cccc(C2NCCc3[nH]cnc32)c1 (stereo unspecified) was read as CYP2C19 act 1, CYP2C9 act 1, CYP2C19 inhib -2, CYP2C9 inhib 0 and E-sel TNF inh -19.
`O=C(Cc1ccccc1)N1CCN(C2CCCC2)CC1` gave CYP2C19 act 1.1, CYP2C9 act 1.2, CYP2C19 inhib -8, CYP2C9 inhib -19, E-sel TNF inh -16 and F-actin modifier 3.
For O=c1[nH]c(=O)n(CCC2=CCCCC2)c(O)c1C=NC1CCN(Cc2ccccc2)CC1 the results were CYP2C19 act 0.7, CYP2C9 act 0.2, CYP2C19 inhib 31, CYP2C9 inhib 80*, E-sel TNF inh 15 and F-actin modifier 7.
`Cn1ncnc2c(=O)n(C)c(=O)nc1-2` gave CYP2C19 act 0.1, CYP2C9 act 0.2, CYP2C19 inhib 95* and CYP2C9 inhib 80*.
For CCOC(=O)C1=C(C)OC(N)=C(C#N)C12C(=O)Nc1ccc(C)cc12 (stereo unspecified) the results were CYP2C19 act 0.8, CYP2C9 act 1, CYP2C19 inhib 15, CYP2C9 inhib 0, E-sel TNF inh -3 and F-actin modifier -9.
For CC(Cc1ccccc1)NC(=O)/C=C/C(=O)O (stereo unspecified) the results were E-sel TNF inh 16.

Compound activity as filed in PubChem.
